# Data from ChEMBL document CHEMBL3988442, “University of Dundee, Small-Polar-MMV Screening Library” (2021).
# Hit rate of the full screen: of about 48,000 compounds, about 13,000 (27%) showed an effect of 50% or more. The list shows a part of the results.
# Tested on: Wolbachia pipientis
# Assay: Anti-Wolbachia Cell-Based Screen
# Type: functional
# Set-up: scale not given: in the data most compounds retested in dose-response had high values
# Conditions: 5 µM
row,SMILES,Percent Effect
1,COc1ccc2c(c1)C(=O)N(C)C1(CCN(C(=O)OC(C)(C)C)CC1)N2,-17.46%
2,CN(C)CCN1C(=O)CCC12CCCN(C(=O)c1ccncc1F)C2.O=C(O)C(F)(F)F (stereo unspecified),122.1%
3,CNC(=O)[C@@H]1C[C@@H](N)CN1C1CCN(c2ccccc2F)CC1,-6.416%
4,Cn1nnc2c1CCN(CC1CC1)C2COCC1CC1.O=C(O)C(F)(F)F (stereo unspecified),12.72%
5,Cc1ccc2c(c1)OCCCC2NCc1nccn1CC(C)C (stereo unspecified),-15.26%
6,CC(O)C(=O)N1CCC(c2[nH]ncc2-c2ccccc2)CC1 (stereo unspecified),105.3%
7,c1ccc(-c2nc(CN3CCOC(Cn4cncn4)C3)cs2)cc1 (stereo unspecified),125.5%
8,N#Cc1cccnc1NCc1cccnc1N1CCC(C(N)=O)CC1,-4.129%
9,CC(=O)N1CCCn2nc(CNS(=O)(=O)N3CCCCCC3)cc2C1,-0.4584%
10,COc1cc(C)nc(N2CCN(C(=O)CCc3cscn3)CC2)n1,-12.29%
11,O=C(CSc1ccccc1)N1CCC(N2CCCCC2=O)CC1,-3.003%
12,Cc1nn(C)c(C)c1CCC(=O)N1CCCC(n2cccn2)C1 (stereo unspecified),104.5%
13,CCn1cc2c(n1)CN(C(=O)c1ccncc1)CC2COCC1CC1.O=C(O)C(F)(F)F (stereo unspecified),20.52%
14,CCc1noc(C(C)N2CCN(Cc3nnc(C4CC4)o3)CC2)n1 (stereo unspecified),4.733%
15,CC(C)(C)c1cc(NC(=O)C2CCCO2)n(-c2ccccn2)n1 (stereo unspecified),-31.1%
16,Cn1cnc(S(=O)(=O)N2CC3(CCN(CC4CC4)C3)C2)c1.O=C(O)C(F)(F)F.O=C(O)C(F)(F)F,100.1%
17,Cc1nc(CN2CCC3(CCCO3)CC2)c2ccccn12,20.84%
18,COc1c(CNCCNC(=O)Cc2ccc(F)cc2)c(C)nn1C,-0.8821%
19,CN(CC(=O)N1CCCC1c1ccccn1)Cc1ccccc1 (stereo unspecified),-5.131%
20,CNS(=O)(=O)c1cccc(C(C)NCc2cccc(OC)c2)c1 (stereo unspecified),4.426%
21,Cc1nc(C2CCCN2C(=O)c2ccc(=O)n(C)n2)no1 (stereo unspecified),4.232%
22,CCc1nnc(CN(C)Cc2cccc(C(=O)Nc3ccnn3C)c2)o1,-8.218%
23,O=S(=O)(NC1CCC2(CC1)OCCO2)c1cccc(Br)c1,-35.45%
24,CC(Cn1cnc2cn(C)nc2c1=O)Oc1cccnc1 (stereo unspecified),-0.8182%

row,SMILES,Percent Effect
1,CCS(=O)(=O)N1CCC2(CN(c3cccc(F)c3)C(=O)CN2C)C1.O=C(O)C(F)(F)F (stereo unspecified),7.629%
2,CCOc1ccc(C(=O)N2CCC(Oc3ccccc3)(C(=O)O)CC2)o1,-0.9818%
3,CC(C)Oc1ncnc2c1CCN(Cc1ccoc1)CC2.O=C(O)C(F)(F)F,3.383%
4,COc1ccccc1-n1cc(C(=O)NCCn2nc(C)nc2C)cn1,116.2%
5,Nc1nc(C2CCN(C(=O)c3cnco3)CC2)cs1,114.6%
6,CN1CCc2nc(N(C)C)nc(N3CCC(O)CC3)c2C1,12.64%
7,CC(C)c1cnc(CNc2c(F)cccc2-n2cccn2)o1,11.31%
8,CC(=O)Nc1c(C)noc1/C=C\c1ccc(S(=O)(=O)N2CCCC2)cc1,101.8%
9,COc1cc(C(=O)NS(=O)(=O)c2cccc(C#N)c2)ccc1C,0.1033%
10,COc1ccc(CN2C[C@H](O)C[C@H]2c2nc(-c3ccccc3)no2)cc1,10.67%
11,Cc1cc(N2CCC(n3cc(CN4CCC[C@@H]4CO)nn3)CC2)ccn1,-20.23%
12,COCCCNC(=O)CN(C)C1CCCN(c2cccnn2)C1 (stereo unspecified),138.8%
13,Cc1noc(C)c1CN1CCN(C(=O)CCn2cncn2)CC1,-2.995%
14,CNC(=O)NC(=O)CN(CC(C)O)c1ccccc1 (stereo unspecified),1.255%
15,COC(=O)CNc1ccc(-c2nc(Cc3ccc(OC)cc3)no2)cn1,-28.16%
16,Cc1cccc(CN2CC[C@@H]3[C@@H](CO[C@H]3CNc3ncccn3)C2)n1.O=C(O)C(F)(F)F.O=C(O)C(F)(F)F.O=C(O)C(F)(F)F,100.3%
17,O=C(NCC(F)(F)C(F)F)c1ccncc1,-18.96%
18,CNC(=O)COC1COC2(CCN(c3ccc(C)nn3)CC2)C1.O=C(O)C(F)(F)F (stereo unspecified),-17.84%
19,CNc1cccc(C2CCCN(C(=O)c3cccnc3)C2)n1 (stereo unspecified),119.9%
20,CCOC(=O)N1CCC(NC(=O)c2cccc(C3CCCNC3)c2)CC1 (stereo unspecified),94.34%
21,CNC(=O)C1CCN(c2nc3nc[nH]c(=O)c3s2)CC1,82.12%
22,O=C(NC[C@H]1OC[C@@H](NC2COC2)[C@@H]1O)C1CCCC1,-18.2%
23,O=C(CC1CCCC1)N1CCOC(c2nc(-c3ncccn3)no2)C1 (stereo unspecified),86.32%
24,Cc1nc([C@@H]2C[C@H]3CN(Cc4scnc4C)C[C@H]3O2)no1,-8.778%

row,SMILES,Percent Effect
1,Cc1nnc2n1CCN(C(=O)CN1C(=O)CCOc3ccccc31)C2,-10.74%
2,CC(C)NC(=O)N(C)C(c1cccc(F)c1)c1ccccn1 (stereo unspecified),108.7%
3,CCOC(=O)NCCC(=O)NCc1ccc(Oc2cccc(F)c2)nc1,3.713%
4,OCCN1CCN(Cc2coc(-c3ccc(Cl)cc3)n2)CC1,12.92%
5,CC(O)c1cn(C2CCN(C(=O)C3(C)CCCCC3)CC2)nn1 (stereo unspecified),29.6%
6,Cc1cc(C)n2nc(C(=O)N3CCCC4(CCOC4)C3)cc2n1 (stereo unspecified),-5.928%
7,CCc1cccc(NC(=O)N2CCn3cnc(COC)c3C2)c1,112.6%
8,OCc1cn([C@@H]2c3ccccc3C3(CCNCC3)[C@H]2O)nn1,-1.268%
9,CN(Cc1cnn(C)c1)S(=O)(=O)N1CCCC1c1ccco1 (stereo unspecified),-4.037%
10,CC(C)NC(=O)N[C@H]1C[C@@H](Cc2cc(CN3CCOCC3)on2)C1(C)C,-0.1597%
11,Cn1ncc2c(N3CCN(C(N)=O)CC3)nc(C3CCCC3)nc21,2.978%
12,O=C(Nc1nnc(N2CCCCC2)[nH]1)c1cccs1,3.867%
13,Cc1c[nH]c(CN2CCCCC2CCn2ccnc2C)c(C)c1=O (stereo unspecified),-47.12%
14,CCN1C(=O)CCCC12CCCN(C(=O)c1ccoc1)C2 (stereo unspecified),-0.6496%
15,CCOC(=O)CC1CCCCN1C(=O)c1cc(C)on1 (stereo unspecified),7.011%
16,Cc1nc(CNC(=O)Nc2ccc3c(c2)CCCN3C)sc1C,18.83%
17,CCN(c1ccc(C(=O)N2CCCC(C)C2)cc1)S(=O)(=O)CC (stereo unspecified),-3.775%
18,Cc1nc2ccc(CN3CC4(CCOC4)CCC3=O)cc2[nH]1 (stereo unspecified),9.533%
19,O=C(O)C(F)(F)F.O=C(c1cscn1)N1CCC2(CCN(Cc3nccs3)CC2)C1,11.65%
20,Cn1ccnc1CN1CCN(CC(=O)NCc2cccs2)CC1,99.27%
21,CC(C)(C)C(=O)NCCC(=O)Nc1cc(C#N)cn1C(C)(C)C,-12.46%
22,Cc1ccc(CN2CCC3(CC2)CC(c2cccnc2)CO3)s1.O=C(O)C(F)(F)F.O=C(O)C(F)(F)F (stereo unspecified),-3.874%
23,CN(Cc1cccc(-n2cccn2)c1)Cc1cccs1,32.49%
24,CC(C)Oc1ccc(C(=O)N2CCCSCC2CN(C)C)cc1 (stereo unspecified),112.1%

row,SMILES,Percent Effect
1,CC(C)NC(=O)N1CCN(CC2CC2)c2ncccc2C1.O=C(O)C(F)(F)F,-7.83%
2,COc1ccc(OC)c(C2CCN(c3ccc4cc[nH]c4n3)C2)c1 (stereo unspecified),5.101%
3,Cc1nccn1-c1ccc(CNS(=O)(=O)N2CCC(C)CC2)cn1,2.013%
4,COC1CCCN(Cc2cc(O)c3cc(C)cc(C)c3n2)C1 (stereo unspecified),-4.558%
5,CN1CCN(C(=O)c2cc[nH]c(=O)c2)Cc2ccccc21,113.6%
6,Cc1c(C2CCCN(C(=O)c3ccn(C)n3)C2)n2c(nc1=O)CCC2 (stereo unspecified),88.69%
7,O=C(COCC1CC1)Nc1cc(-c2ccc(Br)s2)n[nH]1,-5.562%
8,Cc1nc(NCCc2ccc(Cl)cc2)cc(C(=O)N2CCCCC2)n1,24.03%
9,CNC(=O)[C@@H]1C[C@@H](N)CN1C1CCN(Cc2ccccn2)CC1,-2.984%
10,COc1cc(OC)c2c(=O)oc(CC(O)CC(C)=O)cc2c1 (stereo unspecified),8.997%
11,COc1ccccc1-n1cc(C(=O)NCCCn2nc(C)nc2C)cn1,95.25%
12,Cc1nccn1CCN(C)c1nc(-c2cccnc2)nc2c1CCNC2,2.372%
13,CCc1cc(C(=O)N2CCCC(Cc3ccc(NC)nn3)C2)on1 (stereo unspecified),109.6%
14,CC(c1cccnc1)N(C)Cc1csc(-c2ccccn2)n1 (stereo unspecified),4.015%
15,O=C(Cc1ccccc1)N1CCOC(c2nc(-c3ncccn3)no2)C1 (stereo unspecified),104.4%
16,O=C(CN1CCOC(c2ccc(Cl)c(Cl)c2)C1)NCc1ccco1 (stereo unspecified),-33.51%
17,CN1CCO[C@@H]2CN(C(=O)Cc3cccs3)CC[C@@H]2C1.O=C(O)C(F)(F)F,104.2%
18,O=C(NCCCN1CCOCC1)C1CCCN(Cc2ccco2)C1 (stereo unspecified),1.976%
19,CN(C)C(=O)[C@H]1C[C@H]2OCC[C@H]2N(Cc2ccc(F)cc2)C1.O=C(O)C(F)(F)F,-2.638%
20,Cc1cnn(CC(C)NCc2ccc(-n3cccn3)cc2)c1 (stereo unspecified),9.413%
21,CC1c2ncc(COCC3CC3)n2CCN1S(=O)(=O)N(C)C (stereo unspecified),-6.883%
22,O=C(c1ccc2c(c1)OCO2)N1CCC(Nc2cccnn2)CC1,90.41%
23,CCc1ccc(S(=O)(=O)Nc2cn(C)cc(Br)c2=O)cc1,-15.07%
24,Cc1ccc(-c2ncc(C(=O)NCCNc3ncccn3)s2)c(C)c1,-5.367%
